Only a selection was taken, and hits are over-represented in it overall.
Peg3 imprint = inducers of genomic imprint erasure in mouse ES cells. mouse ES Peg3-LacZ reporter, beta-gal luminescence, 40 h. Potency, µM (highest dose often 60.7 µM), for inactives: at the highest dose activity change, positive = activation, hits mostly activators. actives 0.02% (n = 110,000). AID 1948
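Gelatin-coated wells received 300 freshly trypsinized female ES cells with a Peg3LacZ-Neo reporter on the maternal allele, then incubated 40 hours at 37C. BetaGlo was added for 5 minutes at room temperature before a single luminescence read.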
CRE Fsk mod = modulators of forskolin-stimulated CRE signaling in CHO cells; CHO CRE-bla reporter (cAMP response element driving beta-lactamase), forskolin EC10, beta-lactamase ratio; Potency, µM (highest dose often 38.2 µM), without a hit: top-dose activity change, negative = inhibition, actives largely listed as activators; actives 2.5% (n = 71,000); AID 662; active means well fitted activation curve with a large enough effect in the signal ratio, with a control signal flat, not every such curve was filed as active; inconclusive means small, poorly fitted or top-dose-only effect, or effect the other way, or a change in a side signal; the % refers to the signal ratio; further: % of control where 0% means no effect
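The 460nm/530nm emission ratio after CCF4 loading defined %Activity, from which AC50 values were obtained. CRE-bla CHO cells received compound dilution series together with an EC10 level of NKH 477 for 3 hours at 37 degrees Celsius.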
ERK AVP inh = inhibitors of vasopressin-stimulated ERK signaling pathway; HEK293-V1b, vasopressin-stimulated pERK AlphaScreen; Potency, µM (series often up to 57.5 µM), for the others: at the top dose activity, negative = inhibition, actives largely listed as inhibitors; actives 0.99% (n = 72,000); further: on the % scale 0 is the no-effect control and ±100 the full control effect; nearly all actives have a fitted effect of over 55% in size
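HEK293 cells stably expressing V1b receptor, preincubated 30 min at 37 °C with compound, then stimulated 5 min with 25 nM vasopressin. Phospho-ERK by AlphaScreen SureFire after 5 h RT; normalized to DMSO and vasopressin; AC50 by Hill fit.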
IkB sig inh = IkB pathway inhibition in ABC-DLBCL cells; ABC-DLBCL IkBa-CBG/CBR dual luciferase ratio, 4 h; response scale: scaled: untreated 0%, proteasome inhibitor 100%; Potency, µM (highest dose often 57.1 µM), inactives show at the highest dose IkBa stabilization activation; actives 0.04% (n = 110,000); AID 445; active means well fitted curve in the direction sought with a large enough effect in the signal ratio, not every such curve was filed as active; inconclusive means small, poorly fitted or top-dose-only effect, or a change in a side signal; the % refers to the signal ratio;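 further: the direction sought is a rising ratio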
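Curves were fitted separately to fusion (green), unfused (red) and ratio luminescence, then classed by r2, magnitude and activity. Cells: OCI-Ly3, 4 h compound plus doxycycline at 37C; 10 uM MG-132 defined full response.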
Starred values were filed as active, the others as inactive; ? = inconclusive; . = no result shown; ! = not confirmed by another sample; [ ] = dose if it differs, or a comment. Unless noted, the call rests on the fitted dose curve; in most records, active means well fitted curve in the direction sought with a large enough effect; inconclusive means small, poorly fitted or top-dose-only effect, or another doubt; inactive means no such curve, though single readings can be large; an effect the other way counts as inactive or inconclusive. Potency means the concentration at half of the fitted maximal effect.

SMILES	Peg3 imprint	CRE Fsk mod	ERK AVP inh	IkB sig inh
Clc1ccccc1C(c1ccccc1)(c1ccccc1)n1ccnc1	-21%	21%[17.1 µM]	25µM*!	3%[25.6 µM]
CN(C)c1ncc2nc(-c3ccc(F)cc3)c(=O)n(CCC#N)c2n1	.	1.6µM*	-6%	1%[11.4 µM]
CC1(C)[C@@H](O)CC[C@@]2(C)[C@H]1CC[C@]1(C)[C@H]2C(=O)C=C2[C@@H]3C[C@@](C)(C(=O)O)CC[C@]3(C)CC[C@@]21C	.	?	.	1%[11.4 µM]
COc1cc([C@@H]2c3cc4c(cc3C(OC3OC5COC(C)OC5C(O)C3O)C3COC(=O)[C@@H]32)OCO4)cc(OC)c1O (stereo partly drawn)	-24%	.	.	.
CC(=O)O[C@@H]1[C@H]([N+]2(C)CCCCC2)C[C@@H]2[C@@H]3CC[C@@H]4C[C@@H](OC(C)=O)[C@H]([N+]5(C)CCCCC5)C[C@@]4(C)[C@H]3CC[C@]21C	.	-11%	6%	1%
c1ccc2c[n+](CCCC[n+]3ccc4ccccc4c3)ccc2c1	-21%[10.9 µM]	1%[7.6 µM]	11%[11.5 µM]	2%[11.4 µM]
Cn1c(N2CCCC2)nc2c1c(=O)n(Cc1ccc(F)cc1)c(=O)n2C	-6%	3.2µM*	-17%	-3%
Cc1ccc2c(c1)N(CC(=O)NCCN1CCOCC1)C(=O)CO2	-4%	-5%	.	3%
CC(C)c1nc(SCC(=O)Nc2cccc(C(F)(F)F)c2)c2c(=O)n(C)c(=O)n(C)c2n1	-14%	3.2µM*	.	2%
COc1ccc(Oc2ncc3nc(C)c(=O)n(CCc4ccccc4)c3n2)cc1	.	2.5µM*	-17%	-1%[11.4 µM]
COC(=O)C/C=C\[C@@H](C)[C@@H](/C=N\OC[C@@H]1O[C@H](c2ccccc2)C=C[C@@H]1Oc1ccc(OC)cc1)NS(=O)(=O)c1ccc(C)cc1	.	.	-7%[11.5 µM]	.
CC1(C)Cc2c(c(-c3ccco3)nc3n[nH]c(N)c23)CO1	-8%	16µM*	-23%	-3%
CN(Cc1ccco1)c1ncnc2ccc(-c3ccccc3C#N)cc12	-24%	2µM*	?	-3%[11.4 µM]
CNc1nc(-c2ccccc2CN(C)C)nc2ccccc12	-16%	?	23%	-6%[11.4 µM]
CCOC(=O)c1[nH]c(C)c(C(=O)c2cc(F)ccc2F)c1C	-33%	13µM*	20µM*	0%
CCOC(=O)c1[nH]c(C)c(C(=O)N2CCc3ccccc32)c1C	-20%	6.3µM*	-3%	6%
COc1ccc(Oc2ncc3nc(-c4ccc(F)cc4)c(=O)n(CCC#N)c3n2)cc1	-16%	?	-10%	1%[11.4 µM]
O=C(Nc1ccc(Oc2ccc(S(=O)(=O)N3CCOCC3)cn2)cc1)c1ccco1	-10%	-12%	-10%	1%
O=C(CSc1ncnc2c1oc1ccccc12)Nc1cccc(F)c1	2%	?	-8%	1%
Cc1noc(C)c1COC(=O)c1ccc2c(c1)S(=O)(=O)c1ccccc1C2=O	14%	2µM*	15%	0%
Cc1cc(C)n(-c2nc(NCCCO)c3c4c(sc3n2)CCCC4)n1	-16%	2µM*	-6%	-4%
O=C1CC2(CCCC2)CC(=O)N1CCNC[C@H]1COc2ccccc2O1	-16%	-16%	4%	0%
COc1cc2nc3c4ccccc4n(CC#N)c3nc2cc1OC	-10%	-2%	8%	10%
CN(C)c1ncc2nc(CCc3ccccc3)c(=O)n(C[C@H]3CCCO3)c2n1	.	13µM*	-9%	-6%[11.4 µM]
COc1ccc2nc3c(cc2c1)Cc1ccccc1-3	-96%	?	32µM*	.
SMILES	Peg3 imprint	CRE Fsk mod	ERK AVP inh	IkB sig inh
CN(Cc1ccco1)c1nc(-c2cccnc2)nc2ccccc12	-17%	2.5µM*	?	-1%[11.4 µM]
CC(C)C(=O)Nc1ccccc1N1CCN(S(C)(=O)=O)CC1	-3%	10µM*	?	-3%
N#CCCn1c(=O)c(-c2ccccc2)nc2cnc(N3CCOCC3)nc21	-17%	4µM*	9%	-2%[11.4 µM]
COc1cc(C2C(C#N)=C(N)Oc3cc(N(C)C)ccc32)cc2c1OCO2 (stereo not drawn)	-20%	1.3µM*	?	?
Cc1cc(S(=O)(=O)NCCN(C)C)c(C)s1	-16%	13µM*	-6%	-2%
CNC(=O)[C@@H]1O[C@@H](n2cnc3c(NCc4cccc(I)c4)ncnc32)[C@H](O)[C@@H]1O	.	3%	?	?
C=CCSc1nc2c(N)ncnc2n1[C@@H]1O[C@H](CO)[C@@H](O)[C@@H]1O	-5%[10.9 µM]	1%[7.6 µM]	17%[11.5 µM]	2%[11.4 µM]
O=Nc1c(O)[nH]c2ccccc12.[Cu].[O-]/N=C1/C(=[OH+])Nc2ccccc21	-12%[10.9 µM]	.	.	.
CCN(C(=O)c1coc(=O)c(Br)c1)c1ccc2c(c1)OCO2	-12%	?	-7%	4%
